Source: the supplement of paper PMC11732987, “Enantioselective OTUD7B fragment discovery through chemoproteomics screening and high-throughput optimisation” (Communications Chemistry, 2025)
Values without a mark were called inactive.

Key:
Test in all cases: log2 ratio of Biotin-Ahx-Ub-VS probe labelling (fragment/DMSO); higher = less target engagement (more negative = stronger competition), active = hit call of the paper (q ≤ 0.05, log2 ratio ≤ -1)
Details in all cases: compound concentration: 200 uM; treatment time: 3 h
[1] = molecular target: T1, USP19 (UniProt O94966)
T1 sequence (whole entry): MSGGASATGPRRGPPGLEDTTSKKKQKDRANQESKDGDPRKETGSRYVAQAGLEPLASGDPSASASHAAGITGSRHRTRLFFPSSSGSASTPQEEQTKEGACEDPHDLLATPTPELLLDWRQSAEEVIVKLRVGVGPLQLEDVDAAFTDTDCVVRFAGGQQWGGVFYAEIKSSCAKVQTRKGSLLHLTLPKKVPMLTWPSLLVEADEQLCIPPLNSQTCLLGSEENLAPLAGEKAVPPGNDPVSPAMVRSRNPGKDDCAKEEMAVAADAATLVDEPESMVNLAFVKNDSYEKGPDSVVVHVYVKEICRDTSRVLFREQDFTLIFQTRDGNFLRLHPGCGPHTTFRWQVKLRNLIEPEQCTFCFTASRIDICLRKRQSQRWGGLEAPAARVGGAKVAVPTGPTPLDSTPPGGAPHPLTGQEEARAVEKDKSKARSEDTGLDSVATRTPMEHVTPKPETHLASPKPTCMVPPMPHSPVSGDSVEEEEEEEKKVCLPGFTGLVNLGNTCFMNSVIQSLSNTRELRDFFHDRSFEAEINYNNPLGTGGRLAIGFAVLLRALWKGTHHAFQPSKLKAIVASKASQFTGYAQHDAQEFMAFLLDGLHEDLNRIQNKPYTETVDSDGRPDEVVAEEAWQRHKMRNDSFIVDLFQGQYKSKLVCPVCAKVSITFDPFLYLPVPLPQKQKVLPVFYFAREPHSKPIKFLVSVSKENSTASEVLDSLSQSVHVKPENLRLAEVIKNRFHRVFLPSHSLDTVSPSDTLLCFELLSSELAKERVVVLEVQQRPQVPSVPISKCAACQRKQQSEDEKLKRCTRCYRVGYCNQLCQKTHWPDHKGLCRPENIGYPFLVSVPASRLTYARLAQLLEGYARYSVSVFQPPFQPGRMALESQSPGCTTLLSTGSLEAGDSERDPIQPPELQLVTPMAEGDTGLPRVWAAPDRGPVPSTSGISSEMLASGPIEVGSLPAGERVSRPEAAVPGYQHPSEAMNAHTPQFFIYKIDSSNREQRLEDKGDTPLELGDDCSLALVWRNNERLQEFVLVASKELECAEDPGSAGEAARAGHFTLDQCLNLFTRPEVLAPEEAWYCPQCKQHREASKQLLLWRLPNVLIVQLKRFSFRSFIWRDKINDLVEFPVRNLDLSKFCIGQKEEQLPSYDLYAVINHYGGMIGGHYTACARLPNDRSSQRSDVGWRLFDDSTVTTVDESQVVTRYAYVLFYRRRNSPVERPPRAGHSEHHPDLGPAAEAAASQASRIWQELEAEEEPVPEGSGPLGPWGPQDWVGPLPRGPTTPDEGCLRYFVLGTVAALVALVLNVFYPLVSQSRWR
Procedure, shortened: (§1)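 HEK293T lysate, 495 µg per sample in Tris/CHAPS/IGEPAL buffer with protease inhibitors, was treated in triplicate with fragment at 200 µM or vehicle for 3 h and then with Biotin-Ahx-Ub-VS at 0.5 µM final for 1 h. Labelled DUBs were NeutrAvidin-enriched, digested with LysC and trypsin, and run by diaPASEF LC-MS/MS. Spectronaut label-free quantities were global-median-normalised, and values are average log2 fragment/vehicle ratios by unpaired t-test on proteins with ≥2 unique peptides.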

[2] = molecular target: USP24 (UniProt Q9UPU5)
Procedure, shortened: as §1

[3] = molecular target: T2, USP25 (UniProt Q9UHP3)
T2 sequence (whole entry): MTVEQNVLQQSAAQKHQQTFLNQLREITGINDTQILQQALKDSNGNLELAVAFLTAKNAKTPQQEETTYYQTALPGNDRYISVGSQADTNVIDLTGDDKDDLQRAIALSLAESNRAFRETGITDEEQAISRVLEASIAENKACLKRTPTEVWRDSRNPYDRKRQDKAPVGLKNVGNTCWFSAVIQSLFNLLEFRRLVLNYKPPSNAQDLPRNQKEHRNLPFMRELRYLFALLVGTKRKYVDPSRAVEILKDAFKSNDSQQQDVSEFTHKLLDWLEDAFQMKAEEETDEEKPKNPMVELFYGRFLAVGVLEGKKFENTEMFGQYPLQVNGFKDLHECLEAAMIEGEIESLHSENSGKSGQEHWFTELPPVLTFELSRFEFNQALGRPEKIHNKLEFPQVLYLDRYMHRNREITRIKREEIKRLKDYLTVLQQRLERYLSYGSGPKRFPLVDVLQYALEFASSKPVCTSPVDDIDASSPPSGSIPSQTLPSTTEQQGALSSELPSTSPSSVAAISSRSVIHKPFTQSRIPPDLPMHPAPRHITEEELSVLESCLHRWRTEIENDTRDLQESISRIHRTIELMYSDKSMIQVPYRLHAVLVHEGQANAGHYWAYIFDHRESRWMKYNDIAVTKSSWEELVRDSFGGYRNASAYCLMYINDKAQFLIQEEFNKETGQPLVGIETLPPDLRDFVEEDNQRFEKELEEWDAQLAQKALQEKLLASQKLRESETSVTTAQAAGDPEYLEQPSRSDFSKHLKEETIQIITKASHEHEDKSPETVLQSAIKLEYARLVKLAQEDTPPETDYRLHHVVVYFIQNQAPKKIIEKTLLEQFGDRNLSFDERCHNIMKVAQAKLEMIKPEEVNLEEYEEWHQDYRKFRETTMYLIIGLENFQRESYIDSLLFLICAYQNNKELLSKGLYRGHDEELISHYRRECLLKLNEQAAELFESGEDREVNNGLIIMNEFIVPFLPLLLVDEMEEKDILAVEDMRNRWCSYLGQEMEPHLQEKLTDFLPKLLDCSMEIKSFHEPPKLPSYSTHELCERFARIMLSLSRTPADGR
Procedure, shortened: as §1

[4] = molecular target: T3, USP28 (UniProt Q96RU2)
T3 sequence (whole entry): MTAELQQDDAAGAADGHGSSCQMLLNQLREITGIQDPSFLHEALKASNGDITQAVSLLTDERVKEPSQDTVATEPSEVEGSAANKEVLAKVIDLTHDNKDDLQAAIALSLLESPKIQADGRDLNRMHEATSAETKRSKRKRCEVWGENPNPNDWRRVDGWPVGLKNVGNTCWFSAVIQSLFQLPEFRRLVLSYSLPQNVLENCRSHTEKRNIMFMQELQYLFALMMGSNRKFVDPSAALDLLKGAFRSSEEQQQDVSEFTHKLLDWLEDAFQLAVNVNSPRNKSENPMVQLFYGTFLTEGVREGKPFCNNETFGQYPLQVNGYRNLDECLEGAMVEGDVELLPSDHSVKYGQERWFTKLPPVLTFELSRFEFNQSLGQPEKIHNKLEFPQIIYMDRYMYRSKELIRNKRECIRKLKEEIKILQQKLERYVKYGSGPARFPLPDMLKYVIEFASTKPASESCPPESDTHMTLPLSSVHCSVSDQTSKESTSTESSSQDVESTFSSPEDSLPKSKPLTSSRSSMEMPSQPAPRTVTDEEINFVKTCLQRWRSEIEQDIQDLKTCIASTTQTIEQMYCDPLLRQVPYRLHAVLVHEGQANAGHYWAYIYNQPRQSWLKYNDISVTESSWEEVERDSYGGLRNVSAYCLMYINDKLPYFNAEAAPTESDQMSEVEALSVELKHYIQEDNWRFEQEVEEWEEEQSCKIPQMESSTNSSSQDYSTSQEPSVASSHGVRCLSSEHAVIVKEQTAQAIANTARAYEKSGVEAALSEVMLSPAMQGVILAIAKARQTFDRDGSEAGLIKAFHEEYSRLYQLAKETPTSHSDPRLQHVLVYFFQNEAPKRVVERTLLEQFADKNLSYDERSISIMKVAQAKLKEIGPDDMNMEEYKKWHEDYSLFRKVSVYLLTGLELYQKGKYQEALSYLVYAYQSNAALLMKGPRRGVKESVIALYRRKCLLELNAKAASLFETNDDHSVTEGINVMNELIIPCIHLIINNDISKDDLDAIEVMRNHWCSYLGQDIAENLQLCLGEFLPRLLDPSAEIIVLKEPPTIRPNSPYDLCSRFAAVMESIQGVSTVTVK
Procedure, shortened: as §1

Sequence of USP24 (Q9UPU5 whole entry): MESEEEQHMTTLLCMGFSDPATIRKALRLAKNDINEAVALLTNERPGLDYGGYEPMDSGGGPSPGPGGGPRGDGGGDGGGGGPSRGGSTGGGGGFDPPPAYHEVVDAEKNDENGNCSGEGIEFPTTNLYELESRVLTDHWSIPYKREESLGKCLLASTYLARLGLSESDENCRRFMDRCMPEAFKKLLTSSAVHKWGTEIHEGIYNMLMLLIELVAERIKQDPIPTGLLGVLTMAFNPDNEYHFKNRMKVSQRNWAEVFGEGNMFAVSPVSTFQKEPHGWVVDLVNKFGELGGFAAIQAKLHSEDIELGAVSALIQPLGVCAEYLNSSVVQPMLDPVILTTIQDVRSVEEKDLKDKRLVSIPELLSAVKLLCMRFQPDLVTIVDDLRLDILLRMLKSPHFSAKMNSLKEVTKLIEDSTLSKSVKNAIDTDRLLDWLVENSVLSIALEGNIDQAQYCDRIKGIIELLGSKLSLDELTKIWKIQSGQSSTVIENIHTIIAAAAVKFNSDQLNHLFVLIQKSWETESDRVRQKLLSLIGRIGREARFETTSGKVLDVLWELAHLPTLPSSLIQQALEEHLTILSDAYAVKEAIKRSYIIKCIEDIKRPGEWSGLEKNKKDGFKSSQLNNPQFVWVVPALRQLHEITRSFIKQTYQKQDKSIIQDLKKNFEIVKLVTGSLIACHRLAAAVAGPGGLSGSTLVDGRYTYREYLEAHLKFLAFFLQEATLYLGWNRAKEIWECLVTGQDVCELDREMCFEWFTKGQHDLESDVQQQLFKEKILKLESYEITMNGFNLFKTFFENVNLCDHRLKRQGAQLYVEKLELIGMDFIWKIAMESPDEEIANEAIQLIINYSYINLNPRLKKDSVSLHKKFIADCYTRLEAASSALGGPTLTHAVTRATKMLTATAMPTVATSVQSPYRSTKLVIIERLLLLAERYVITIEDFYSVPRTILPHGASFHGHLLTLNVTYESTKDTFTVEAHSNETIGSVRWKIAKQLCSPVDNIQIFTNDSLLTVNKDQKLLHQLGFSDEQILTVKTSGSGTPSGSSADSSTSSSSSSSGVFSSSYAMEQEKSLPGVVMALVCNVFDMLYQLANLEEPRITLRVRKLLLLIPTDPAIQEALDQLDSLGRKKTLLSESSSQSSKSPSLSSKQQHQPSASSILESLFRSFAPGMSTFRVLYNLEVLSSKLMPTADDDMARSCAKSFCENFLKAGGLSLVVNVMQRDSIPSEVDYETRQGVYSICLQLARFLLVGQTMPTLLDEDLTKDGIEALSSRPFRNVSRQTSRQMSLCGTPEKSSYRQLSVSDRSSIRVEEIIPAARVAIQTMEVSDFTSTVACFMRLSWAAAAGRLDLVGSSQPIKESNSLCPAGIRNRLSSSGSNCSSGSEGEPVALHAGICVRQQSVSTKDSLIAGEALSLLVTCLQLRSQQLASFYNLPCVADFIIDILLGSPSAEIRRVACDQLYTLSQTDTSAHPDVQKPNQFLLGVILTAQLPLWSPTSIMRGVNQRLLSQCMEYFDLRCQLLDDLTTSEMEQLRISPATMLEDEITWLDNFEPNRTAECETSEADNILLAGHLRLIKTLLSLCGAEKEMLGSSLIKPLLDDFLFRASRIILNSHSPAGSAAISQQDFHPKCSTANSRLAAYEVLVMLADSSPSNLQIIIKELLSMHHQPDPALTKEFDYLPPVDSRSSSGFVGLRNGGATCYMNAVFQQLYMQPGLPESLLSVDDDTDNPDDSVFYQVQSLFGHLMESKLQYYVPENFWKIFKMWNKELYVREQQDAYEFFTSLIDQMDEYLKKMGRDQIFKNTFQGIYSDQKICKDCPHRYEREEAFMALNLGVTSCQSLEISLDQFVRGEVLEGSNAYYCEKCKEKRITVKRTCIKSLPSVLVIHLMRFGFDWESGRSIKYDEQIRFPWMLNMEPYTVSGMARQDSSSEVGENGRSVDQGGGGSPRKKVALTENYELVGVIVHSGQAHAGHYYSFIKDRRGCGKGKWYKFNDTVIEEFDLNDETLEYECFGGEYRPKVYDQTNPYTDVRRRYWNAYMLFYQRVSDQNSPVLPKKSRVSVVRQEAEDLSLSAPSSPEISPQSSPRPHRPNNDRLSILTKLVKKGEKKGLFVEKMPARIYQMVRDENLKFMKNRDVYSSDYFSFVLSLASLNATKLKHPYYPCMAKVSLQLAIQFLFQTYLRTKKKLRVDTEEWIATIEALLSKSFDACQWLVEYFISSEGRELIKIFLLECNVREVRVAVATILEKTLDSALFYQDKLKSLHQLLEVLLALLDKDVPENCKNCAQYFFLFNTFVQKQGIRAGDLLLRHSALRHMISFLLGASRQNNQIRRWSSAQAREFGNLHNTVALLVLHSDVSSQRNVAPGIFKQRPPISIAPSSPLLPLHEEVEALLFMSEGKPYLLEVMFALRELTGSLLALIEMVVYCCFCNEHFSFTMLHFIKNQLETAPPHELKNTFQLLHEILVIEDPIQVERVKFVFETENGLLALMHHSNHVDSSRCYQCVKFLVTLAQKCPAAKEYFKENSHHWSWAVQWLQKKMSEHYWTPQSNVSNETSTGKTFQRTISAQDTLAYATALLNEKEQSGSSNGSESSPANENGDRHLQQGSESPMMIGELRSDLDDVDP

Question: Which results are given for `O=C(CCl)NC1CCOc2ccccc21` (centres undefined)?
Answer: log2 ratio of Biotin-Ahx-Ub-VS probe labelling [1]: -0.918; log2 ratio of Biotin-Ahx-Ub-VS probe labelling [2]: -1.01 (active); log2 ratio of Biotin-Ahx-Ub-VS probe labelling [3]: -1.23 (active); log2 ratio of Biotin-Ahx-Ub-VS probe labelling [4]: -1.6 (active)
